The panel holds about 83,000 compounds, 20% with a hit somewhere; the sample as a whole holds those more often.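 Negative percent growth values reflect cell death: -40 means 40% of the cells present at the start died, and -100 means all died.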 The source made the active and inactive calls. Rule for the calls: active = growth percent below 10; inactive = the rest.
Legend:
Experiment in all cases: NCI-60 one-dose screen, 48 h (100 = growth as untreated, 0 = no growth, -100 = all killed)
Conditions in all cases: 10 µM
NCI-H23 lung = system: NCI-H23 lung
NCI-H226 lung = system: NCI-H226 lung
NCI-H322M lung = system: NCI-H322M lung
HOP-62 NSCLC = system: HOP-62 NSCLC
NCI-H460 lung = system: NCI-H460 lung
NCI-H522 lung = system: NCI-H522 lung
A549/ATCC NSCLC = system: A549/ATCC NSCLC
786-0 renal = system: 786-0 renal
COLO 205 colon = system: COLO 205 colon
DU-145 prostate = system: DU-145 prostate
K-562 leukemia = system: K-562 leukemia
MDA-MB-231 breast = system: MDA-MB-231 breast
RXF 393 renal = system: RXF 393 renal
SF-268 CNS = system: SF-268 CNS
SF-295 CNS = system: SF-295 CNS
SF-539 CNS = system: SF-539 CNS
UACC-257 melanoma = system: UACC-257 melanoma
M14 melanoma = system: M14 melanoma
HCT-15 colon = system: HCT-15 colon

Measured: growth

O=C(O)c1ccc(Cl)cc1Nc1ccc(F)cc1
inactive: NCI-H23 lung 92.7% | NCI-H226 lung 82.3% | NCI-H322M lung 38.1% | HOP-62 NSCLC 96.7% | NCI-H460 lung 76.8% | NCI-H522 lung 82.6% | A549/ATCC NSCLC 86.4% | 786-0 renal 68.6% | COLO 205 colon 95.7% | DU-145 prostate 87.1% | K-562 leukemia 75.4% | MDA-MB-231 breast 70.4% | RXF 393 renal 92.7% | SF-268 CNS 62.4% | SF-295 CNS 73% | SF-539 CNS 93.8% | UACC-257 melanoma 97.6% | M14 melanoma 77.6% | HCT-15 colon 53.7%

Cc1cc(C)c(CCc2cc(C)c(C)cc2C)cc1C
inactive: NCI-H23 lung 98% | NCI-H226 lung 92.3% | NCI-H322M lung 112% | HOP-62 NSCLC 117% | NCI-H460 lung 110% | NCI-H522 lung 95.5% | A549/ATCC NSCLC 99.9% | 786-0 renal 108% | COLO 205 colon 118% | DU-145 prostate 107% | K-562 leukemia 94.8% | MDA-MB-231 breast 104% | RXF 393 renal 117% | SF-268 CNS 103% | SF-295 CNS 108% | SF-539 CNS 105% | UACC-257 melanoma 101% | M14 melanoma 111% | HCT-15 colon 117%

CN1c2ccccc2[C@]2(Cc3ccccc3)Cc3ccccc3N[C@H]12
inactive: NCI-H23 lung 91.4% | NCI-H226 lung 98.2% | NCI-H322M lung 111% | HOP-62 NSCLC 120% | NCI-H460 lung 111% | NCI-H522 lung 71.7% | A549/ATCC NSCLC 109% | 786-0 renal 106% | COLO 205 colon 118% | DU-145 prostate 115% | K-562 leukemia 92.1% | MDA-MB-231 breast 97.5% | RXF 393 renal 112% | SF-268 CNS 112% | SF-295 CNS 104% | SF-539 CNS 105% | UACC-257 melanoma 111% | M14 melanoma 104% | HCT-15 colon 96.3%

O=C1OCC2=C1C(c1ccc(Cl)c(Cl)c1)c1cc3c(cc1N2CCO)OCCO3 (stereo not given)
active: NCI-H460 lung 6.2% | NCI-H522 lung -26.7% | COLO 205 colon -11.9% | DU-145 prostate 6.74% | RXF 393 renal 8.18% | SF-295 CNS -12.8% | SF-539 CNS 2.76%
inactive: NCI-H23 lung 32.5% | NCI-H226 lung 25.4% | NCI-H322M lung 37.3% | HOP-62 NSCLC 34.1% | A549/ATCC NSCLC 22.6% | 786-0 renal 25.7% | K-562 leukemia 17.8% | MDA-MB-231 breast 26.6% | SF-268 CNS 43.1% | UACC-257 melanoma 59.9% | M14 melanoma 12.4% | HCT-15 colon 18.3%

COc1ccc2c(c1)C(=O)c1c-2c(=O)n(CCCN(C)C)c2cc(OC)c(OC)cc12
inactive: NCI-H23 lung 48.8% | NCI-H226 lung 70.5% | NCI-H322M lung 80% | HOP-62 NSCLC 51.4% | NCI-H460 lung 10.9% | NCI-H522 lung 56.5% | A549/ATCC NSCLC 56.3% | 786-0 renal 71.8% | COLO 205 colon 100% | DU-145 prostate 26.9% | K-562 leukemia 64.5% | MDA-MB-231 breast 103% | RXF 393 renal 89.4% | SF-268 CNS 46.9% | SF-295 CNS 20.7% | SF-539 CNS 55% | UACC-257 melanoma 100% | M14 melanoma 48.4% | HCT-15 colon 82.2%

COc1cc(-c2cc(C(=O)N3CCN(C(=O)c4ccccc4NCc4ccco4)CC3)nc3cc(-c4ccccc4)nn23)cc(OC)c1OC
active: NCI-H460 lung 7.61% | NCI-H522 lung -6.6% | COLO 205 colon -16.7% | DU-145 prostate 2.04% | RXF 393 renal 6.82%
inactive: NCI-H23 lung 56.7% | NCI-H226 lung 57% | NCI-H322M lung 13.5% | HOP-62 NSCLC 45.2% | A549/ATCC NSCLC 24.6% | 786-0 renal 31.6% | K-562 leukemia 12.3% | MDA-MB-231 breast 42.9% | SF-268 CNS 38.6% | SF-295 CNS 49.7% | SF-539 CNS 17.8% | UACC-257 melanoma 33.6% | M14 melanoma 23.8% | HCT-15 colon 29.1%

O=C(Nc1ccncc1)C(=O)c1cn(S(=O)(=O)c2ccc(F)cc2)c2ccccc12
active: NCI-H522 lung 0.626% | K-562 leukemia 9.29%
inactive: NCI-H23 lung 36.8% | NCI-H226 lung 53.7% | NCI-H322M lung 84.9% | HOP-62 NSCLC 36.2% | NCI-H460 lung 74.7% | A549/ATCC NSCLC 82.3% | 786-0 renal 43.9% | COLO 205 colon 103% | DU-145 prostate 32% | MDA-MB-231 breast 57.8% | RXF 393 renal 68.1% | SF-268 CNS 47.9% | SF-295 CNS 61.3% | SF-539 CNS 16.2% | UACC-257 melanoma 49.1% | M14 melanoma 14% | HCT-15 colon 23.1%

Cc1cc(C)c2c(n1)sc1c(Nc3ccc(Cl)cc3)ncnc12
active: NCI-H23 lung 4.49% | NCI-H226 lung 1.79% | HOP-62 NSCLC 5.01% | NCI-H460 lung 5.8% | 786-0 renal -3.32% | DU-145 prostate 6.73% | RXF 393 renal 1.12% | SF-268 CNS 0.138% | SF-539 CNS -49.5% | M14 melanoma -48.3%
inactive: NCI-H322M lung 32% | NCI-H522 lung 16.1% | A549/ATCC NSCLC 18.2% | COLO 205 colon 10.6% | K-562 leukemia 46.2% | MDA-MB-231 breast 32.1% | SF-295 CNS 10.6% | UACC-257 melanoma 20.3% | HCT-15 colon 31%

c1ccc(C(NC2CC3CCC2C3)c2ccccc2)cc1 (stereo not given)
inactive: NCI-H23 lung 105% | NCI-H226 lung 85.8% | NCI-H322M lung 101% | HOP-62 NSCLC 97.2% | NCI-H460 lung 105% | NCI-H522 lung 85.5% | A549/ATCC NSCLC 95.7% | 786-0 renal 97% | COLO 205 colon 103% | DU-145 prostate 108% | K-562 leukemia 92.8% | MDA-MB-231 breast 96.1% | RXF 393 renal 102% | SF-268 CNS 105% | SF-295 CNS 94.7% | SF-539 CNS 111% | UACC-257 melanoma 102% | M14 melanoma 93.1% | HCT-15 colon 97.6%

O=C(Nc1ccncc1)C(=O)c1cn(S(=O)(=O)c2cc(Cl)cc(Cl)c2)c2ccccc12
inactive: NCI-H23 lung 70.3% | NCI-H226 lung 74.2% | NCI-H322M lung 99.6% | HOP-62 NSCLC 71.7% | NCI-H460 lung 87.3% | NCI-H522 lung 40.2% | A549/ATCC NSCLC 85.3% | 786-0 renal 72.5% | COLO 205 colon 104% | DU-145 prostate 66.5% | K-562 leukemia 28.5% | MDA-MB-231 breast 63.6% | RXF 393 renal 75% | SF-268 CNS 94.3% | SF-295 CNS 38.2% | SF-539 CNS 61.7% | UACC-257 melanoma 69.8% | M14 melanoma 71.5% | HCT-15 colon 69.5%

O=C(NC(Cc1ccc(O)cc1)C(=O)N=Nc1c(O)[nH]c2ccccc12)c1ccccc1 (stereo not given)
inactive: NCI-H23 lung 95% | NCI-H226 lung 100% | NCI-H322M lung 102% | HOP-62 NSCLC 93.3% | NCI-H460 lung 107% | NCI-H522 lung 97.1% | A549/ATCC NSCLC 99.5% | 786-0 renal 98.9% | COLO 205 colon 109% | DU-145 prostate 108% | K-562 leukemia 107% | MDA-MB-231 breast 110% | RXF 393 renal 108% | SF-268 CNS 97.8% | SF-295 CNS 97.4% | SF-539 CNS 98.3% | UACC-257 melanoma 97.5% | M14 melanoma 94% | HCT-15 colon 103%

Cc1ccc(-c2nc(/C=C3/C(=O)N(C)c4ccc(F)cc43)c3ccccn23)cc1
inactive: NCI-H23 lung 86.5% | NCI-H226 lung 106% | NCI-H322M lung 103% | HOP-62 NSCLC 77.9% | NCI-H460 lung 96.7% | NCI-H522 lung 60.5% | A549/ATCC NSCLC 94.1% | 786-0 renal 107% | COLO 205 colon 120% | DU-145 prostate 99.3% | K-562 leukemia 107% | MDA-MB-231 breast 76.5% | RXF 393 renal 97.9% | SF-268 CNS 92.1% | SF-295 CNS 71.3% | SF-539 CNS 94.6% | UACC-257 melanoma 106% | M14 melanoma 99.5% | HCT-15 colon 93%

COc1ccc2c(c1)C(=O)c1c-2c(OCCN(C)C)nc2cc(OC)c(OC)cc12
inactive: NCI-H23 lung 53.1% | NCI-H226 lung 58% | NCI-H322M lung 57.2% | HOP-62 NSCLC 36.1% | NCI-H460 lung 36.6% | NCI-H522 lung 42.1% | A549/ATCC NSCLC 47.8% | 786-0 renal 79.1% | COLO 205 colon 66.5% | DU-145 prostate 52% | K-562 leukemia 62% | MDA-MB-231 breast 72.3% | RXF 393 renal 70.4% | SF-268 CNS 41% | SF-295 CNS 21.5% | SF-539 CNS 71.9% | UACC-257 melanoma 103% | M14 melanoma 88.8% | HCT-15 colon 76.8%

c1ccc2c(c1)oc1c3cccnc3ccc21
inactive: NCI-H23 lung 86.8% | NCI-H226 lung 87.4% | NCI-H322M lung 66% | HOP-62 NSCLC 86.7% | NCI-H460 lung 81.6% | NCI-H522 lung 89.8% | A549/ATCC NSCLC 94.1% | 786-0 renal 94.4% | COLO 205 colon 104% | DU-145 prostate 102% | K-562 leukemia 95.8% | MDA-MB-231 breast 87.7% | RXF 393 renal 94.4% | SF-268 CNS 98.3% | SF-295 CNS 105% | SF-539 CNS 88.1% | UACC-257 melanoma 101% | M14 melanoma 100% | HCT-15 colon 95.1%

Clc1cccc(-c2nc(-c3cccs3)no2)c1
inactive: NCI-H23 lung 92.8% | NCI-H226 lung 100% | NCI-H322M lung 114% | HOP-62 NSCLC 97.8% | NCI-H460 lung 110% | NCI-H522 lung 92% | A549/ATCC NSCLC 94.1% | 786-0 renal 99.6% | COLO 205 colon 114% | DU-145 prostate 120% | K-562 leukemia 102% | MDA-MB-231 breast 81.4% | RXF 393 renal 113% | SF-268 CNS 106% | SF-295 CNS 92.2% | SF-539 CNS 92.6% | UACC-257 melanoma 110% | M14 melanoma 105% | HCT-15 colon 47.4%

— PubChem BioAssay (NCI)
